# Source: PubChem BioAssay
# “And” between values parts separate entries of the source, which are not always exact repeats. Identical values can stand only once. The source made the active and inactive calls.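 How the source made its calls, unless noted: active means normalized viability below 100% at a tested concentration; inactive means the rest.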
# What was measured:
# [1] = viability loss with induced miR-34 in A549 – imaging, A549 dox-inducible miR-34, nuclei and caspase counts, primary screen (AID 1347080;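 active means compounds whose cell count with miR-34 switched on is under 0.7 times the count with it off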); conditions: A549 miR-34 inducible, Hoechst nuclei count, 48 h
# [2] = MELAS cybrid and Rieske KO viability enhancers – cell-based, MELAS cybrids, Rieske KO mouse fibroblasts, CellTiter-Glo, primary screen (AID 1508586;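 active means mean z-score across replicates of 1.96 or higher in either the MELAS or the Rieske mutant cell line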;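 further: z relative to plate mean and SD of compound and empty wells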); conditions: low glucose
# [3] = drug combination growth inhibition, ovarian cancer – cell-based, oncology-focused library, rucaparib conditional, profiling panel (AID 1508598); conditions: patient-derived ovarian cancer cells, CellTiter-Glo viability, 144 h, stronger effect = lower value
# [4] = growth inhibition, single agent or in combination, cell-based, chromothripsis tumors, cisplatin or BGB combos (AID 1671449; in the data active means inhibition above about 80%;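 further: cells exposed for 96 hours; 0% = vehicle DMSO and 100% = killing by high DMSO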); conditions: LFS_MB_P medulloblastoma cells
# [5] = growth inhibition, single agent and combos, cell-based, chromothripsis tumors, cisplatin or BGB combos (AID 1671450; in the data active means inhibition above about 80%;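 further: cells exposed to compound for four days; 0% = vehicle DMSO and 100% = cell killing by high DMSO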); conditions: HDN33 neuroblastoma cells, stronger effect = higher value
# [6] = growth inhibition, single agents and combos, ICB984, cell-based, cisplatin or BGB combos, synergistic combos for chromothripsis tumors (AID 1671451; call rule not given here;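 further: cells exposed for 96 hours before readout; 0% = vehicle DMSO and 100% = killing by high DMSO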); conditions: ICB984 medulloblastoma cells, drug combinations, stronger effect = higher value
# [7] = growth inhibition, single agents and combos, LFS_MB_1R, cell-based, cisplatin or BGB combos, synergistic combos for chromothripsis tumors (AID 1671452; in the data active means inhibition above about 80%;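 further: cells exposed for 96 hours before readout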); conditions: LFS_MB_1R medulloblastoma cells, stronger effect = higher value
# [8] = growth inhibition, single agents and combos, HTB85, cell-based, BGB or cisplatin IC20 combos, synergistic combos for chromothripsis tumors (AID 1671453; in the data active means inhibition above about 80%;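 further: cells exposed for 96 hours before readout; 0% = vehicle DMSO and 100% = high DMSO killing control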); conditions: HTB85 osteosarcoma cells, drug combinations, stronger effect = higher value
# [9] = growth inhibition, single agents and combos, CRL2098, cell-based, BGB or cisplatin IC20 combos, synergistic combos for chromothripsis tumors (AID 1671454; in the data active means inhibition above about 80%;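 further: cells exposed for 96 h before readout; 0% = vehicle DMSO and 100% = killing by high DMSO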); conditions: CRL2098 osteosarcoma cells, drug combinations, stronger effect = higher value
# [10] = growth inhibition, single agents and combos, HD-MB03, cell-based, BGB or cisplatin IC20 combos, synergistic combos for chromothripsis tumors (AID 1671455; in the data active means inhibition above about 83%;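 further: 0% = vehicle DMSO and 100% = high DMSO as cytotoxic control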); conditions: HD-MB03 medulloblastoma cells, stronger effect = higher value
# [11] = growth inhibition, single agents and combos, UWB1.289, cell-based, BGB or cisplatin combos, synergistic combos for chromothripsis tumors (AID 1671456; in the data active means inhibition above about 80%;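 further: cells exposed to compound for four days; 0% = vehicle DMSO and 100% = killing by high DMSO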); conditions: UWB1.289 ovarian carcinoma cells, stronger effect = higher value
# [12] = growth inhibition, single agents and combos, LFS_MB_2R, cell-based, cisplatin combos, synergistic combos for chromothripsis tumors (AID 1671457; in the data active means inhibition above about 80%;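 further: cells exposed to compound for four days before readout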); conditions: LFS_MB_2R medulloblastoma cells, stronger effect = higher value
# [13] = growth inhibition, MDA-MB-436, cell-based, BGB or cisplatin combos, synergistic combos for chromothripsis tumors (AID 1671458; call rule not given here;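 further: cells exposed for 96 hours; 0% = vehicle DMSO and 100% = killing by high DMSO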); conditions: MDA-MB-436 breast carcinoma growth inhibition, drug combinations, stronger effect = higher value
# [14] = UWB1.289_BRCA1 ovarian cancer growth, cell-based, BGB or cisplatin combinations (AID 1671459; in the data active means inhibition above about 80%); conditions: UWB1.289 BRCA1 ovarian carcinoma, drug combinations, stronger effect = higher value
# [15] = drug combination toxicity in non-malignant astrocytes – cell-based, BGB or cisplatin IC20 combos, cytotoxicity control for chromothriptic childhood tumor combination screen (AID 1671460; in the data active means inhibition above about 80%;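 further: cells exposed to compounds for 96 hours before viability readout; 0% = vehicle and 100% = killing control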); conditions: Human astrocytes, viability inhibition, drug combinations, at 0.5 µM, stronger effect = higher value
# [16] = BT084 cell growth, single and combined drugs, ICGC_MB145, cisplatin and BGB IC40 combos (AID 1671461; in the data active means inhibition above about 80%;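 further: cells exposed to drugs for 96 hours; 0% = vehicle DMSO and 100% = high DMSO full killing control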); conditions: BT084 medulloblastoma cells, drug combinations, stronger effect = higher value
# [17] = RCMB18 cell growth, single agent and combined, cisplatin and BGB IC40 combos (AID 1671462; in the data active means inhibition above about 80%;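 further: cells exposed to compound for four days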); conditions: RCMB18 medulloblastoma cells, stronger effect = higher value
# [18] = CRL1545 cell growth, single agent and combined, cisplatin and BGB IC20 combos (AID 1671464; in the data active means inhibition above about 80%;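 further: cells exposed to compound for 96 hours before readout; 0% = vehicle DMSO and 100% = high DMSO killing control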); conditions: CRL1545 osteosarcoma cells, stronger effect = higher value
# [19] = measured here: combination with BGB IC40, at 0.05 µM
# [20] = measured here: with BGB IC20 combination, at 0.5 µM
# [21] = measured here: with cisplatin IC20 combination, at 0.5 µM
# [22] = measured here: combination with cisplatin, at 0.5 µM
# [23] = measured here: combination with cisplatin, at 5 µM
structure (smiles),measurement,setting,value
C[C@@]1(c2nc3c(C(N)=O)cccc3[nH]2)CCCN1,fold change,"[1]; stronger effect = lower value, cell number ratio, induced over uninduced",0.941 (inactive)
same,fold change,[1]; measured here: relative caspase fold change +Dox/-Dox,1.01
same,cell count,"[1]; measured here: total cells with miR-34 induction, stronger effect = lower value",6840
same,cell count,[1]; measured here: total cells without miR-34 induction,7270
same,z-score,"[2]; MELAS cybrid survival, CellTiter-Glo 48 h, stronger effect = higher value",-0.268 (inactive)
same,z-score,"[2]; Rieske KO mouse fibroblast survival, CellTiter-Glo 72 h",0.497
same,viability,"[3]; at 0.000305 µM, OCI-C5x cells, with rucaparib 10 µM, 100% = cells with rucaparib alone",125% (inactive)
same,viability,"[3]; at 0.000305 µM, OCI-C5x cells, without rucaparib",110% (inactive)
same,viability,"[3]; at 0.000305 µM, OCI-P5x cells, with rucaparib 20 µM, 100% = cells with rucaparib alone",108% (inactive)
same,viability,"[3]; at 0.000305 µM, OCI-P5x cells, without rucaparib",83.4% (active)
same,viability,"[3]; at 0.00122 µM, OCI-C5x cells, with rucaparib 10 µM, 100% = cells with rucaparib alone",114% (inactive)
same,viability,"[3]; at 0.00122 µM, OCI-C5x cells, without rucaparib",114% (inactive)
same,viability,"[3]; at 0.00122 µM, OCI-P5x cells, with rucaparib 20 µM, 100% = cells with rucaparib alone",97.2% (active)
same,viability,"[3]; at 0.00122 µM, OCI-P5x cells, without rucaparib",101% (inactive)
same,viability,"[3]; at 0.00488 µM, OCI-C5x cells, with rucaparib 10 µM, 100% = cells with rucaparib alone",122% (inactive)
same,viability,"[3]; at 0.00488 µM, OCI-C5x cells, without rucaparib",109% (inactive)
same,viability,"[3]; at 0.00488 µM, OCI-P5x cells, with rucaparib 20 µM, 100% = cells with rucaparib alone",106% (inactive)
same,viability,"[3]; at 0.00488 µM, OCI-P5x cells, without rucaparib",102% (inactive)
same,viability,"[3]; at 0.0195 µM, OCI-C5x cells, with rucaparib 10 µM, 100% = cells with rucaparib alone",121% (inactive)
same,viability,"[3]; at 0.0195 µM, OCI-C5x cells, without rucaparib",106% (inactive)
same,viability,"[3]; at 0.0195 µM, OCI-P5x cells, with rucaparib 20 µM, 100% = cells with rucaparib alone",98.2% (active)
same,viability,"[3]; at 0.0195 µM, OCI-P5x cells, without rucaparib",95.2% (active)
same,viability,"[3]; at 0.0781 µM, OCI-C5x cells, with rucaparib 10 µM, 100% = cells with rucaparib alone",120% (inactive)
same,viability,"[3]; at 0.0781 µM, OCI-C5x cells, without rucaparib",104% (inactive)
same,viability,"[3]; at 0.0781 µM, OCI-P5x cells, with rucaparib 20 µM, 100% = cells with rucaparib alone",91.6% (active)
same,viability,"[3]; at 0.0781 µM, OCI-P5x cells, without rucaparib",102% (inactive)
same,viability,"[3]; at 0.313 µM, OCI-C5x cells, with rucaparib 10 µM, 100% = cells with rucaparib alone",132% (inactive)
same,viability,"[3]; at 0.313 µM, OCI-C5x cells, without rucaparib",102% (inactive)
same,viability,"[3]; at 0.313 µM, OCI-P5x cells, with rucaparib 20 µM, 100% = cells with rucaparib alone",98.3% (active)
same,viability,"[3]; at 0.313 µM, OCI-P5x cells, without rucaparib",91% (active)
same,viability,"[3]; at 1.25 µM, OCI-C5x cells, with rucaparib 10 µM, 100% = cells with rucaparib alone",111% (inactive)
same,viability,"[3]; at 1.25 µM, OCI-C5x cells, without rucaparib",108% (inactive)
same,viability,"[3]; at 1.25 µM, OCI-P5x cells, with rucaparib 20 µM, 100% = cells with rucaparib alone",90% (active)
same,viability,"[3]; at 1.25 µM, OCI-P5x cells, without rucaparib",87.4% (active)
same,viability,"[3]; at 5 µM, OCI-C5x cells, with rucaparib 10 µM, 100% = cells with rucaparib alone",123% (inactive)
same,viability,"[3]; at 5 µM, OCI-C5x cells, without rucaparib",108% (inactive)
same,viability,"[3]; at 5 µM, OCI-P5x cells, with rucaparib 20 µM, 100% = cells with rucaparib alone",80.7% (active)
same,viability,"[3]; at 5 µM, OCI-P5x cells, without rucaparib",91.4% (active)
same,inhibition,"[4]; at 0.5 µM, stronger effect = higher value",-30.4% (inactive) and -7.42% (inactive)
same,inhibition,"[4]; measured here: combination with BGB IC20, at 0.005 µM",18.7% and -30.5%
same,inhibition,"[4]; measured here: combination with BGB IC40, at 0.005 µM",-17.7% and -33.9%
same,inhibition,[4]; [19],4.58% and -46.4%
same,inhibition,"[4]; measured here: combination with cisplatin, at 0.5 µM, stronger effect = higher value",-30.4% and -24.5%
same,inhibition,"[4]; measured here: combination with cisplatin, at 5 µM, stronger effect = higher value",-24.1% and -57.4%
same,inhibition,"[5]; BGB combo, at 5 µM",-38.7% and -21.7%
same,inhibition,[5]; at 0.5 µM,-18.6% (inactive) and -27.5% (inactive)
same,inhibition,"[5]; cisplatin combo, at 5 µM",-25% and 2.08%
same,inhibition,[5]; [20],-20.1% and -23.6%
same,inhibition,[5]; [21],-10.4% and -15.2%
same,inhibition,"[5]; single agent, at 5 µM",-35.1% and -10.6%
same,inhibition,"[6]; BGB IC20 combo, at 0.005 µM",-43.5% and -1.75%
same,inhibition,"[6]; BGB IC40 combo, at 0.005 µM",-45.8% and -18.7%
same,inhibition,"[6]; BGB IC40 combo, at 0.05 µM",-19.5% and -39.6%
same,inhibition,[6]; at 0.5 µM,-17.4% (inactive) and -39% (inactive)
same,inhibition,"[6]; cisplatin combo, at 0.05 µM",-25.6% and -44.6%
same,inhibition,"[6]; cisplatin combo, at 0.5 µM",-23.4% and -27.8%
same,inhibition,"[6]; cisplatin combo, at 5 µM",-25.3% and -24.6%
same,inhibition,"[6]; measured here: 5 uM single agent, at 5 µM",-15.1% and -18.4%
same,inhibition,[7]; at 0.5 µM,-10.8% (inactive) and -21.8% (inactive)
same,inhibition,[7]; [19],5.8% and -13.2%
same,inhibition,[7]; [22],-30.9% and -32.1%
same,inhibition,[7]; [23],-34.7% and -78.6%
same,inhibition,[8]; at 0.5 µM,-28.2% (inactive) and -8.28% (inactive)
same,inhibition,"[8]; measured here: with BGB IC20, at 0.5 µM",-26.4% and -15.6%
same,inhibition,"[8]; measured here: with BGB IC20, at 5 µM",-37.2% and -23.1%
same,inhibition,"[8]; measured here: with cisplatin IC20, at 0.5 µM",-25.2% and -2.08%
same,inhibition,"[8]; measured here: with cisplatin IC20, at 5 µM",-5% and -37.1%
same,inhibition,"[8]; single agent, at 5 µM",-8.07% and -11.2%
same,inhibition,[9]; at 0.5 µM,-55.3% (inactive) and -67.8% (inactive)
same,inhibition,"[9]; measured here: combination with BGB at IC20, at 0.5 µM",-51.9% and -45%
same,inhibition,"[9]; measured here: combination with cisplatin at IC20, at 0.5 µM",-90.3% and -100%
same,inhibition,[10]; at 0.5 µM,-10.9% (inactive) and -9.85% (inactive)
same,inhibition,"[10]; measured here: combo with BGB at IC20, at 0.5 µM",-9.31% and -21.4%
same,inhibition,"[10]; measured here: combo with cisplatin at IC20, at 0.5 µM",-20.2% and -6.83%
same,inhibition,[11]; at 0.5 µM,-10.2% (inactive) and 3.78% (inactive)
same,inhibition,"[11]; measured here: inhibition with BGB combination, at 0.05 µM",-8.84% and -23.2%
same,inhibition,"[11]; measured here: inhibition with cisplatin combination, at 0.05 µM",-15.9% and -9.39%
same,inhibition,[12]; at 0.5 µM,-15.2% (inactive) and -24.4% (inactive)
same,inhibition,[12]; [22],-24.8% and -30.4%
same,inhibition,[12]; [23],-13.3% and -26.2%
same,inhibition,[13]; at 0.5 µM,4.59% (inactive) and -23.4% (inactive)
same,inhibition,"[13]; measured here: BGB combination, at 0.5 µM",-1.87% and -40.7%
same,inhibition,"[13]; measured here: BGB combination, at 5 µM",2.42% and -13.4%
same,inhibition,"[13]; measured here: cisplatin combination, at 0.5 µM",-2.04% and -27.9%
same,inhibition,"[13]; measured here: cisplatin combination, at 5 µM",-0.972% and -36.3%
same,inhibition,"[14]; BGB combination, concentration series, at 5 µM",-24.7% and -7.53%
same,inhibition,[14]; at 0.5 µM,-10.7% (inactive) and -7.52% (inactive)
same,inhibition,"[14]; cisplatin combination, concentration series, at 5 µM",-27.7% and -31.9%
same,inhibition,[15],-5.3% (inactive) and -11.3% (inactive)
same,inhibition,[15]; measured here: combo with BGB IC20,-6.99% and -18.5%
same,inhibition,[15]; measured here: combo with cisplatin IC20,-13.8% and -3.66%
same,inhibition,[16]; at 0.5 µM,-3.53% (inactive) and 6.53% (inactive)
same,inhibition,"[16]; cisplatin combination, at 0.5 µM",-17.4% and -25.6%
same,inhibition,"[16]; cisplatin combination, at 5 µM",-105% and -12.9%
same,inhibition,"[16]; measured here: BGB IC40 combination 0.05 uM, at 0.05 µM",-13.2% and 18.5%
same,inhibition,"[16]; single agent, at 5 µM",2.42% and -15%
same,inhibition,[17]; at 0.5 µM,-29.1% (inactive) and -18.3% (inactive)
same,inhibition,"[17]; cisplatin combo, at 5 µM",-12.7% and -24.7%
same,inhibition,"[17]; measured here: BGB IC40 combination, at 0.05 µM",9.85% and -28.2%
same,inhibition,[17]; [22],-32.2% and 3.58%
same,inhibition,"[17]; single agent, at 5 µM",-6.99% and -21%
same,inhibition,[18]; at 0.5 µM,-24.4% (inactive) and -51.1% (inactive)
same,inhibition,[18]; [20],-33.5% and -35.5%
same,inhibition,[18]; [21],-21.8% and -61.5%
same,inhibition,"[18]; single agent, at 0.05 µM",-21.6% and -35.7%
same,inhibition,"[18]; single agent, at 5 µM",11.5% and 14.2%
